Bioassay records deposited in PubChem by The Scripps Research Institute Molecular Screening Center.
Shown are actives, neighbours in structure and some others; about 4.1% of the full set was active somewhere.
ssDAF-12 act: S. stercoralis DAF-12 nuclear receptor activators, primary screen, cell-based, luminescence, HEK293, GRIP1 co-expression, lit1-tk-luc | 1% of 370,000 active | activation, % at 6.8 µM | HEK293 ssDAF-12/GRIP1 lit1-tk-luc reporter; % of 3 µM dafachronic acid response | Nuclear hormone receptor DAF-12 (Strongyloides stercoralis);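 active = activation above the mean over all tested compounds plus 3 SD, cut at about 0.9% in these data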
hcDAF-12 act: H. contortus DAF-12 nuclear receptor activators, primary screen, cell-based, luminescence, HEK293, lit1-tk-luc reporter; 1.4% of 370,000 active; HEK293 hcDAF-12 lit1-tk-luc reporter; 0% DMSO, 100% Δ7-dafachronic acid; activation, % at 6.8 µM;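 active = activation above the mean of all tested compounds plus 3 SD, cut at about 5.5% in these data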
DAX1 inh-1: DAX1 (NR0B1) inhibitors, primary screen, cell-based, HEK293, Gal4-DAX1, luciferase luminescence | inhibition, % at 6.75 µM | Nuclear receptor subfamily 0 group B member 1 (Homo sapiens), P51843 | 0.99% of 340,000 active | HEK293 Gal4-DAX1 luciferase reporter;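 active = inhibition above the mean over all tested compounds plus 3 SD, cut at about 4.2% in these data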;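 note: inhibition shows as a rise in luminescence from relieved DAX1 repression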
DAX1 inh-2: DAX1 (NR0B1) inhibitors on StAR promoter, primary screen, cell-based, luminescence, SF-1 (NR5A1), full-length DAX-1; HEK293T StAR-luciferase reporter, SF-1/DAX-1 repression relief; inhibition, % at 6.8 µM; 1.1% of 370,000 active;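 active = inhibition above the mean over all tested compounds plus 3 SD, cut at about 3.6% in these data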;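 note: higher inhibition means more luminescence from relief of DAX-1 repression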
hgDAF12 agonist: H. glycines DAF-12 receptor agonists, primary screen, cell-based, luminescence, HEK293, GAL4 fusion, UAS-luciferase; Nuclear hormone receptor DAF-12 (Heterodera glycines), GAL4 fusion; HEK293 GAL4-hgDAF12 UAS-luciferase reporter, agonist luminescence; normalized to butyrate control; activation, % at 6.8 µM; 1.8% of 370,000 active; AID 687014, 2013;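 active = activation above a cutoff set at the mean of all screened compounds plus 3 SD, cut at about 10% in these data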
hgDAF12 conf: H. glycines DAF-12 receptor agonists, confirmation, cell-based, luminescence, HEK293, GAL4-LBD fusion; shares compounds with hgDAF12 agonist; HEK293 GAL4-hgDAF12 luciferase reporter, agonist mode; percent of butyrate response; activation, % at 6.8 µM; 80% of 3,300 active;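 active = mean activation over triplicate wells above the hit cutoff derived from the earlier primary screen, cut at about 11% in these data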
LXR ag 2: LXR agonists, Gal4 luciferase reporter, confirmation, counter-screen for hgDAF-12 agonist project, cell-based, luminescence, HEK293, H. glycines campaign | shares compounds with hgDAF12 agonist | 24 h | activation, % at 6.8 µM | 3,300 tested, under 10 active;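 active = mean activation of the triplicate above a set limit carried over from the primary screen, none filed active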
Target sequence (P55055 whole entry, looked up, the tested form may be a part): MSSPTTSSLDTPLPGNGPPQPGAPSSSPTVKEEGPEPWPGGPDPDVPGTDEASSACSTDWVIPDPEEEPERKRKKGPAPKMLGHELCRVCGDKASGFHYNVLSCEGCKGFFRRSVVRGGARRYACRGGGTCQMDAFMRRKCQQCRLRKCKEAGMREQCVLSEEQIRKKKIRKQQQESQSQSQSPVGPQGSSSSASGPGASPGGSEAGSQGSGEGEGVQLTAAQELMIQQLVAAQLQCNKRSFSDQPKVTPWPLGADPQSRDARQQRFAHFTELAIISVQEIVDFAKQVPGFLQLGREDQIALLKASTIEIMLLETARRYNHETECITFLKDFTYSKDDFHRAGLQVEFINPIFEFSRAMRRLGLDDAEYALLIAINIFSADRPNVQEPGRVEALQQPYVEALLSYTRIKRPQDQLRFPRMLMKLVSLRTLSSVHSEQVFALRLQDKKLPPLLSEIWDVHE
Each line names hits and unclear results; the compound was inactive in the other large screens (follow-up assays come after a bar, where shown).

O=C(NN=C1C2CC3CC1CC(Cl)(C3)C2)c1cccs1	hcDAF-12 act 6.3, DAX1 inh-1 5.0, DAX1 inh-2 4.0, hgDAF12 agonist 27 | hgDAF12 conf inactive | LXR ag 2 inactive
COc1ccc(-c2ccc(C(=O)Nc3cccc(F)c3)c3occc23)c(C)c1	DAX1 inh-2 3.7, hgDAF12 agonist 14 (no result: DAX1 inh-1) | hgDAF12 conf inactive | LXR ag 2 inactive
O=C(NN=C1C2CC3CC1CC(Cl)(C3)C2)c1ccccn1	hcDAF-12 act 6.2, hgDAF12 agonist 14 | hgDAF12 conf inactive | LXR ag 2 inactive
O=C1NC(c2ccc3ccccc3c2)Nc2ccccc21 (stereo not given)	hgDAF12 agonist 14 | hgDAF12 conf 13 | LXR ag 2 inactive
Cc1ccc(Cl)c(OCC(=O)Nc2ccc3c(c2)OCCO3)c1	hgDAF12 agonist 14 | hgDAF12 conf 15 | LXR ag 2 inactive
COC(=O)C1C(=O)c2c([nH]c(C(=O)OC3CCCCC3)c2C)CC1C (stereo not given)	DAX1 inh-1 5.3, hgDAF12 agonist 15 | hgDAF12 conf 12 | LXR ag 2 inactive
COc1cccc(Nc2nc3ccc(OC)cc3s2)c1	hgDAF12 agonist 17.0 | hgDAF12 conf 18.3 | LXR ag 2 inactive
Cc1cccc(NC(=O)Cn2nnc(-c3ccccc3F)n2)c1C	none (no result: DAX1 inh-1)
CC(C)(C)NC(=S)NCCc1ccccc1	hgDAF12 agonist 14 | hgDAF12 conf 11 | LXR ag 2 inactive
Cc1cc(C)n2c(SCc3cccs3)nnc2n1	none
O=C(NCC1COc2ccccc2O1)c1ccc(NC(=O)c2cccc(F)c2)cc1 (stereo not given)	none (no result: DAX1 inh-1)
COC(=O)C[C@@H]1CC[C@H]2[C@H](COc3ccc(NC(=O)Nc4cccc(C#N)c4)cc3C(=O)N2C)O1	none (no result: DAX1 inh-1)
O=C(Nc1ccccc1)O/N=C/c1ccc(F)cc1	hgDAF12 agonist 14.5 | hgDAF12 conf 16.2 | LXR ag 2 inactive
COc1ccc(C2N=C(c3ccccc3)NO2)cc1OC (stereo not given)	hcDAF-12 act 6.1, DAX1 inh-1 5.9, hgDAF12 agonist 13.6 | hgDAF12 conf 12.2 | LXR ag 2 inactive
COc1ccc(-n2c(Cc3cccn3C)nnc2SCC(=O)N2CCOCC2)cc1	none
CCS(=O)(=O)N1Cc2ccccc2CC1C(=O)Nc1cccc(OC)c1 (stereo not given)	hgDAF12 agonist 13.6 | hgDAF12 conf inactive | LXR ag 2 inactive
COc1ccc(NC(=O)c2ccccc2NC(=O)c2ccccc2)cc1	none
O=C(Nc1ccc2c(c1)OCO2)OC1CCC12CCCCC2 (stereo not given)	hgDAF12 agonist 15.4 (no result: DAX1 inh-1) | hgDAF12 conf 13.4 | LXR ag 2 inactive
CC1CC(C)CN(CCCNC(=O)c2ccc3nc(N4CCCCC4)sc3c2)C1 (stereo not given)	none
NS(=O)(=O)c1ccc(NC(=O)CSc2nnc(-c3cccs3)o2)cc1	none (no result: DAX1 inh-1)
C/C(=N\NC(=O)c1ccccc1[N+](=O)[O-])c1ccc(Br)s1	none
COC(=O)N1N=C(c2ccc(Br)cc2)CC1(O)C(F)(F)F (stereo not given)	ssDAF-12 act 1.6, hgDAF12 agonist 13.6 | hgDAF12 conf 11.3 | LXR ag 2 inactive
C#CC1(NC(=S)Nc2cccc(OC)c2)CCCCC1	hgDAF12 agonist 15 | hgDAF12 conf inactive | LXR ag 2 inactive
CC/C=C\[C@H](O)[C@H](O)C1=C(C)C(=O)[C@]2(O1)C(=O)N[C@@](OC)(C(=O)c1ccccc1)[C@@H]2O	none (no result: DAX1 inh-1)
COc1ccc(CCN2CCC(CN3C(=S)NC[C@@H]3Cc3ccccc3)CC2)cc1OC	none (no result: DAX1 inh-1)
